# Experimental data reported in PubChem BioAssay AID2279 (Southern Research Specialized Biocontainment Screening …, 2010).
# Results with a measured potency or affinity are listed apart. Calls of active or inactive are those of the source. How the calls were made is not given here.
# Assay: HIV-1 Env-mediated cell fusion inhibitors, dose response, CCR5-tropic Env (AID 2279)
# Details: CCR5-tropic HIV-1 Env, reporter read-out; series mostly up to 50 µM
row,Compound,outcome
1,NC(=O)Cn1cc(C=C2C(=O)NC(=O)NC2=O)c2ccccc21,inactive
2,O=C1NC(=S)N(c2ccc(F)cc2)C(=O)/C1=C/c1ccco1,inactive
3,O=c1oc2ccccc2c(O)c1C(c1ccc([N+](=O)[O-])cc1)c1c(O)c2ccccc2oc1=O,inactive
4,COc1ccc(N2C(=O)/C(=C/c3ccco3)C(=O)NC2=S)cc1,inactive
5,O=C1NC(=S)N(c2ccc(F)cc2)C(=O)/C1=C\c1ccoc1,inactive
6,COc1ccc(OC)c(N2C(=O)/C(=C/c3ccco3)C(=O)NC2=S)c1,inactive
7,O=C(O)c1cccc2c1NC(c1cccc([N+](=O)[O-])c1)C1CC(Sc3ccccc3[N+](=O)[O-])C(Cl)C21 (stereo not drawn),inactive
8,Cc1ccc(N2C(=O)/C(=C/c3ccc(CN(CCC#N)S(C)(=O)=O)o3)C(=O)NC2=S)cc1C,inactive
